Measurements reported in the supplement of paper PMC13380429.

System: Vero E6 infected with SARS-CoV-2
Test: inhibition of SARS-CoV-2 cytopathic effect; higher = more antiviral protection, active = above 15
Settings: 48 h

Measured: inhibition of SARS-CoV-2 cytopathic effect

CCCCCCCCCCCCCCCC(=O)C(F)(F)F
inactive: 1 nM -1.4% | 8.33 nM 0.3% | 100 nM -10.8% | 833.33 nM -13.2% | 10000 nM -0.25%

Cc1cn([C@H]2O[C@@H](CO)[C@H](O)[C@H]2F)c(=O)[nH]c1=O [clevudine]
inactive: 1 nM 3.12% | 8.33 nM -0.16% | 100 nM 1.71% | 833.33 nM 2.27% | 10000 nM 1.38%

CCn1c(=O)c(-c2cc[nH]n2)cc2c(C)nc(N)nc21 [voxtalisib]
inactive: 1 nM 2.67% | 8.33 nM 3.03% | 100 nM 1.3% | 833.33 nM 0.46% | 10000 nM -4.32%

O[C@@H](Cc1ccncc1)C(Cl)(Cl)Cl
inactive: 1 nM 0.9% | 8.33 nM 1.38% | 100 nM 3.16% | 833.33 nM 0.72% | 10000 nM 0.84%
